# Assay outcomes as filed in PubChem BioAssay.
# Only some compounds are listed: those with a hit (about 13% of all), similar ones and a draw of the others.
# Pf growth 96h = P. falciparum growth inhibition at 96 hours; P. falciparum luciferase reporter growth, 96 h; 320,000 tested, 6.9% active; Potency, µM (top dose mostly 28.7 µM), without a hit: at the top dose activity change, negative = inhibition, hits mostly inhibitors; further: potency means the concentration at half of the fitted maximal effect
#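 Cell-based qHTS: luciferase-tagged P. falciparum in erythrocytes (2% hematocrit, 0.05% parasitemia final) incubated with compounds for 96 hours, 37 C, 5% CO2; luciferase detection reagent then added and luminescence measured.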
# Pf growth 48h = inhibits P. falciparum growth in the first generation, 48 h. P. falciparum luciferase growth in erythrocytes, 48 h. Potency, µM (top dose mostly 28.7 µM), for the others: top-dose activity change, negative = inhibition, hits mostly inhibitors. 310,000 tested, 5.9% active. AID 504832; further: potency means the concentration at half of the fitted maximal effect
#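 In quantitative HTS format, infected erythrocytes bearing luciferase-reporter parasites were treated for a single generation at 37 C. Luminescence after adding detection reagent served as the growth measure.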
# HCV inhibitor = blocks hepatitis C virus. 340,000 tested, 3.4% active. Huh7.5.1 HCVcc-Cre infection, luciferase reporter, 44 h. AID 651820. Potency, µM (titrated, usually from 41.8 µM), without a hit: at the top dose activity change, negative = inhibition, hits mostly inhibitors; further: potency means the concentration at half of the fitted maximal effect
#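 Cells seeded at 1,000/well and cultured 4 h, then compounds added followed by HCVcc-Cre virus (~0.5 moi). After 44 h further culture, luciferase substrate was added, plates held 15 min at room temperature, and luminescence read for 15 sec.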
# HCMV antiviral = blocks human cytomegalovirus replication; AID 1259415; 410,000 tested, 4.5% active; activity change, negative = inhibition, % at 57.5 µM; HFF cells, HCMV-luciferase reporter, 72 h; hits give low values; in the data active means activity change below about -60%; inconclusive means no clear call, values can overlap the other calls; inactive means above about -39%
#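 Cell-based, HFFs, 1000 cells/well, 16 h 37C; cpds in DMSO + HCMV-luc, MOI 1 PFU/cell; 72 h 37C; OneGlo luminescence after 5 min RT; norm. to buffer vs Salinomycin 10uM.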
# An asterisk follows results filed as active; i = inactive; ? = inconclusive; . = not tested or not shown; [ ] = dose if it differs, or a comment. Unless noted, the call rests on the fitted dose curve; in most records, active means well fitted inhibition curve with a large enough effect; inconclusive means small, poorly fitted or top-dose-only effect, or another doubt; inactive means no such curve, though single readings can be large or run the other way. On the % scale 0 is the no-effect control and ±100 the full control effect.
SMILES,Pf growth 96h,Pf growth 48h,HCV inhibitor,HCMV antiviral
O=C(COc1ccc2ccccc2c1)NC1CC(=O)N(c2ccccc2)C1 (configuration not stated),.,.,.,0
CC(C)(C)c1nc2ccc(NS(=O)(=O)c3ccc(F)c(F)c3F)cc2[nH]1,20%,?,-5%,-66*
CCC(C(=O)Nc1cc(C)ccc1OC)n1nnc(C(=O)OC)c1C(=O)OC (configuration not stated),.,.,.,7
COc1cccc(CNC(=O)Cn2c(SCC(=O)Nc3ccc(F)cc3)nc3ccccc32)c1,.,.,.,-37
CCCCOc1ccc(C(=O)Nc2cccc(-n3cnnn3)c2)cc1OC,9.3µM*,?,?,?
Cc1ccc(C(=O)n2nc(C)c(S(=O)(=O)N3CCCCCC3)c2C)cc1,.,.,.,6
Cc1cccc(Nc2nnc(SCC(=O)N(C)C3CCS(=O)(=O)C3)s2)c1C (configuration not stated),2.9µM*,?,2%,-27
COc1ccc2nc(C)cc(NCc3ccc(F)cc3)c2c1,2.6µM*,?,-30%,-9
Cc1ccc(NC(=O)c2cc(S(=O)(=O)NC3CCCCC3)ccc2F)cc1Cl,.,.,.,-25
CCOc1ccccc1NC(=O)Cn1c(=O)n(-c2ccccc2)c(=O)c2c1c1cc(C)ccc1n2C,.,.,.,22
O=C(CSc1cn(CC(=O)N2CCCC2)c2ccccc12)Nc1cc(C(F)(F)F)ccc1Cl,.,.,.,12
CCOC(=O)c1c(-c2ccccc2)csc1NC(=O)CSc1nc(N)cc(N)n1,3.3µM*,3%,13µM*,-67*
Cc1cc(C)c(NC(=O)COc2nc3ccccc3nc2C)c(C)c1,31%,9%,11µM*,?
CCOc1ccc(NC(=O)CSc2nc3ccccc3nc2N2CCOCC2)cc1,12µM*,?,-20%,-28
CC1CC(C)CN(Cc2nc(N)nc(Nc3ccccc3)n2)C1 (configuration not stated),10µM*,?,11%,-11
Cc1ccc(-c2nc(CS(=O)CC(=O)NC3CCCC(C)C3C)c(C)o2)cc1 (configuration not stated),-11%,21%,?,-26
Cc1ccc(Cn2ccc(NC(=O)c3nn(C)cc3Cl)n2)cc1,182%,142%,11%,3
O=C(CSc1nc2ccc(Nc3nc(N4CCCC4)nc(N4CCCC4)n3)cc2s1)NCc1ccco1,?,12µM*,2%,-17
CC(C)CCn1c(SCc2ccc(F)cc2Cl)nc2ccsc2c1=O,.,.,.,19
CN(C)CCCNC(=O)c1ccc(-c2nc(-c3ccc(Cl)cc3)cs2)cc1,1.5µM*,2.6µM*,10µM*,34
COc1ccc(Cc2nnc(NC(=O)c3c(-c4ccccc4)noc3C)s2)cc1OC,10µM*,?,-2%,69
COc1ccccc1NC(=O)C(C)N1CCN(C/C=C/c2ccccc2)CC1 (configuration not stated),17%,13µM*,-22%,-1
COCCCn1[nH]c2c3c(ccc2c1=O)C(=O)c1ccccc1C3=O,.,12µM*,?,?
Cc1ccc(-c2noc(CCC(=O)NCC3CCN(Cc4cccc(C)c4)CC3)n2)cc1,3%,?,1.1µM*,?
O=C(Nc1cccc(-n2cccn2)c1)C1CCCN(Cc2ccc(C#CCCO)cc2)C1 (configuration not stated),36%,10µM*,?,-26
SMILES,Pf growth 96h,Pf growth 48h,HCV inhibitor,HCMV antiviral
Cc1cccc(N(C(=O)Cn2nnc3ccccc32)C(C(=O)NC(C)(C)C)c2ccsc2)c1C (configuration not stated),?,?,-3%,?
Cc1ccc(NC(=O)N2CCc3ccccc32)cc1,i,406%,?,124
CCOC(=O)Cn1c(=O)oc2cc(S(=O)(=O)NCCC(C)C)ccc21,?,.,14%,-5
CC(C)(C)c1cnnn1-c1cccc([N+](=O)[O-])c1,?,7%,9%,-66*
COc1cc(OC)c(NS(=O)(=O)c2c(C)nc3sc(C)cn3c2=O)cc1Cl,.,.,.,-11
CC1CCCN(CC(=O)Nc2ccc(S(=O)(=O)N3CCCCC3)cc2)C1 (configuration not stated),9.3µM*,?,3%,?
Cc1cccc2c1-c1sc(C(=O)N(C)c3cccc(Cl)c3)cc1CO2,.,.,.,15
O=C(NCCCN1CCOCC1)c1cc2c([nH]c3ccccc32)c(-c2cccc(Br)c2)n1,3.3µM*,2.3µM*,?,-21
Cc1ccc(Cl)cc1N1CCN(C(=O)C2CCCN(S(=O)(=O)c3ccc(Br)s3)C2)CC1 (configuration not stated),.,.,.,2
Cc1ccccc1/C(N)=N/OC(=O)c1ccc(F)cc1,?,-39%,?,-90*
CCN1C(=O)/C(=C/c2ccc(N3CCCC3)cc2)NC1=S,8.3µM*,18%,?,-65*
